Measurements: ChEMBL document CHEMBL3988442, “University of Dundee, Small-Polar-MMV Screening Library” (2021)
Screen size: about 66,000 compounds; about 960 (1.5%) showed an effect of 50% or more. This excerpt belongs to a sample that is enriched for strong results.

Test system: Trypanosoma brucei
Assay: Trypanosoma brucei 72 hour study
Type: functional, organism-based
Set-up: scale not given: in the data most compounds retested in dose-response had high values

COc1ccc(NS(=O)(=O)c2cnc(NC(C)=O)s2)cc1
Percent Effect (30.3 µM, […]): -9.359%

CN(Cc1cccnc1)[C@@H]1CN(Cc2cnn(C)c2)[C@@H]2CCCO[C@H]12.O=C(O)C(F)(F)F.O=C(O)C(F)(F)F.O=C(O)C(F)(F)F.O=C(O)C(F)(F)F
Percent Effect (30.3 µM, […]): -6.057%

O=C(NCc1cccnc1)C1=NN(c2ccccc2)C(=O)CN1
Percent Effect (30 µM, 30.03 µM): 71.31%

O=C(Nc1cccnc1)C1=NN(c2ccccc2)C(=O)CN1
Percent Effect (10 µM): -65.06%

N#Cc1ccc(CNC(=O)C2=NN(c3ccccc3)C(=O)CN2)cc1
Percent Effect (30 µM, 30.03 µM): -22.79%

CC(C)(C)CN1CCN(CC2CC2)C(CCO)C1 (configuration not stated)
Percent Effect (30 µM, 30.03 µM): -40.11%

O=C(Nc1ccccn1)C1(n2cnnn2)CCCCC1
Percent Effect (30 µM, 30.03 µM): -28.83%

O=C(O)C(F)(F)F.O=C1N(Cc2ccncc2)CCC12CCCN(c1ncc(F)cn1)C2 (configuration not stated)
Percent Effect (30.3 µM, […]): -38.62%

COc1ccc(Cn2c(C3CCNCC3)cc3cccnc32)cc1.Cl
Percent Effect (30.3 µM, […]): 99.58%

CC(C)Cc1noc(CN2CCOCC2C)n1 (configuration not stated)
Percent Effect (30 µM, 30.03 µM): -14.5%

c1coc(-c2nc3c(c(NCc4n[nH]c5c4CCC5)n2)CCNCC3)c1
Percent Effect (30 µM, 30.03 µM): -54.29%

Nc1cc(-c2c[nH]nc2C2CCN(C(=O)C3CCCC3)C2)ccn1 (configuration not stated)
Percent Effect (30.3 µM, […]): 38.23%

CC1=CC[C@@H]2CN(C(=O)c3ccc(-c4cc[nH]n4)cc3)C[C@@H]2C1
Percent Effect (30 µM, 30.03 µM): 55.2%

Cn1ncc2c(N3CC(N4CCCCC4)C3)nc(C3CCCC3)nc21
Percent Effect (30 µM, 30.03 µM): -31.56%

Cn1cc(CN2CCC(F)(F)C3(CCN(c4ccccn4)C3)C2)cn1.O=C(O)C(F)(F)F.O=C(O)C(F)(F)F (configuration not stated)
Percent Effect (30.3 µM, […]): -14.43%

Cc1nc[nH]c1CN(Cc1ccccc1)C1CC(C)(C)NC(C)(C)C1.O=C(O)CC(O)(CC(=O)O)C(=O)O
Percent Effect (30.3 µM, […]): 9.969%

O=C(NCc1ccccc1-n1cccn1)C1CC2(CCNCC2)CN1 (configuration not stated)
Percent Effect (30 µM, 30.03 µM): 40.65%

Cc1cc2nc(C(C)C)cc(NCCNc3ncccc3C)n2n1
Percent Effect (30 µM, 30.03 µM): -45.75%

Cn1nc(C(=O)NCc2cccnc2)c2c1CCS(=O)(=O)C2
Percent Effect (30.3 µM, […]): -19.1%

CCOCC1CN(C(=O)c2cnoc2C)Cc2cnn(C)c21.O=C(O)C(F)(F)F (configuration not stated)
Percent Effect (30.3 µM, […]): -5.791%

CCNc1ccnc(N2Cc3cnc(CC(C)C)nc3C2)n1
Percent Effect (30 µM, 30.03 µM): 7.855%

CN(C)C(=O)CN1CCC(c2c(C(N)=O)sc3ncccc23)C1 (configuration not stated)
Percent Effect (30.3 µM, […]): -20.96%

Cc1cccc(C2CCCN2Cc2nc(N)nc(N(C)C)n2)c1C (configuration not stated)
Percent Effect (30 µM, 30.03 µM): 100.5%

Cn1ccnc1C(=O)N1CCC2(CCN2c2ncccn2)C1.O=C(O)C(F)(F)F (configuration not stated)
Percent Effect (30.3 µM, […]): -37.97%

CC(C)N(C)Cc1cnc2n1CCN(CCc1ccccc1)C2.O=C(O)C(F)(F)F.O=C(O)C(F)(F)F
Percent Effect (30 µM, 30.03 µM): 55.49%

Cc1cccc(CNC2CCCc3c2cnn3Cc2ccccc2)c1.Cl (configuration not stated)
Percent Effect (30.3 µM, […]): 96.36%

Cc1ccc(CNCc2cccc3cn[nH]c23)c(OC2CCOC2)c1 (configuration not stated)
Percent Effect (30 µM, 30.03 µM): -32.61%

O=C(CN1CCCCC1)N1CCC(c2cc(=O)n3c(n2)CCCCC3)C1.O=C(O)CC(O)(CC(=O)O)C(=O)O (configuration not stated)
Percent Effect (30.3 µM, […]): -11%

Br.Cc1ccc(C(=O)CN(C2=NCCCCC2)c2ccccc2)cc1
Percent Effect (30 µM, 30.03 µM): -7.636%

Cc1nnsc1C(=O)NCc1nn(C)c2c1CCCC2
Percent Effect (30 µM, 30.03 µM): 10.26%

O=C1CCC2(CCN(Cc3cscn3)CC2)CN1[C@H]1CC[C@H](O)CC1
Percent Effect (30 µM, 30.03 µM): -1.213%

Cc1ccc(N2CCC(c3cc(Cc4ccccc4)n[nH]3)CC2)nn1
Percent Effect (30.3 µM, […]): -45.15%

O=C(NCc1cccnc1)N1CCC2(CC(=O)N(c3ccsc3)C2)C1.O=C(O)C(F)(F)F (configuration not stated)
Percent Effect (30.3 µM, […]): -73.27%

Cc1ccsc1-c1cccc(-c2ccn(CC3CCNC3)n2)c1 (configuration not stated)
Percent Effect (30 µM, 30.03 µM): 33.01%

CN(C(=O)c1ccon1)[C@@H]1CCC[C@@H](Oc2ccccc2)[C@@H]1O
Percent Effect (30.3 µM, […]): -27.68%

Cc1noc(C)c1C(=O)N[C@@H]1CC[C@@H](Oc2ccccc2)[C@@H]1O
Percent Effect (30.3 µM, […]): -4.467%

N[C@@H]1CCC[C@@H](Oc2ccc(F)cc2Oc2ccccc2)[C@@H]1O
Percent Effect (30.3 µM, […]): 101.1%

N[C@@H]1CCC[C@@H](Oc2ccc(F)cc2Oc2cccc(F)c2)[C@@H]1O
Percent Effect (30.3 µM, […]): 3.71%

Cc1ccc(Oc2cc(F)ccc2O[C@@H]2CCC[C@@H](N)[C@H]2O)cc1
Percent Effect (30.3 µM, […]): 100.7%

Cc1noc(C)c1C(=O)N[C@@H]1CCC[C@@H](Oc2ccccc2)[C@@H]1O
Percent Effect (30.3 µM, […]): 5.859%

Cc1cc(C)nc(N2CC[C@H](Oc3ccccc3F)[C@@H](O)CC2)n1
Percent Effect (30.3 µM, […]): -2.702%

CNCc1cc(F)ccc1Oc1ccc(F)cc1
Percent Effect (30.3 µM, […]): -17.97%

CN[C@@H]1CCC[C@@H](Oc2ccccc2Oc2ccc(C)cc2)[C@@H]1O
Percent Effect (30.3 µM, […]): 101%

Cc1ccc(N2CC[C@H]3O[C@@H](C(=O)N4CCCCO4)CC[C@H]32)nn1.O=C(O)C(F)(F)F
Percent Effect (30.3 µM, […]): -38.73%

Cc1cc(C(=O)N2CCc3nnc(N)cc3C2)c(C)n1-c1ccccc1
Percent Effect (10 µM): -23.32% | Percent Effect (30.3 µM, […]): -29.37%

Cc1ccoc1-c1nnc(CN2CCn3c(C)nnc3C2)o1
Percent Effect (10 µM): -13.57% | Percent Effect (30.3 µM, […]): -3.504%

CN(C)c1cc(C2CCCN(S(=O)(=O)c3cn[nH]c3)C2)ccn1 (configuration not stated)
Percent Effect (30.3 µM, […]): -2.52%

Cc1cccc(CNc2cc(C3CCCNC3)ccn2)n1.Cl (configuration not stated)
Percent Effect (30.3 µM, […]): 3.917%

CCC1CN(C)c2ccccc2CN1C(=O)Nc1ccccc1OC (configuration not stated)
Percent Effect (30.3 µM, […]): 42.13%

CC(c1cccnc1)N(C)Cc1cc(O)c2cc(F)ccc2n1 (configuration not stated)
Percent Effect (30 µM, 30.03 µM): -16.14%

Br.Cn1cc(CN2CCC(c3cc(COc4cccc(Cl)c4)[nH]n3)C2)cn1 (configuration not stated)
Percent Effect (30.3 µM, […]): 49.27%

O=C(O)C(F)(F)F.O=C(c1ccoc1)N1C[C@@H]2OCCN(c3ncccn3)[C@@H]2C1
Percent Effect (30.3 µM, […]): -8.279%

Cc1c(C)c(C)c2[nH]c(-c3cn(C4CCNCC4)nn3)nc2c1C
Percent Effect (30 µM, 30.03 µM): 91.25%

Cc1ccc2[nH]c(-c3cn(C4CCNCC4)nn3)nc2c1C
Percent Effect (30 µM, 30.03 µM): -22.65%

Cc1cccc2[nH]c(-c3cn(C4CCNCC4)nn3)nc12
Percent Effect (30 µM, 30.03 µM): -21.72%

O=C(NCC1CC1)C1CCC2(CCN(C(=O)c3cccnc3)CC2)O1.O=C(O)C(F)(F)F (configuration not stated)
Percent Effect (30.3 µM, […]): -34.45%

O=C([C@H]1C[C@@H]2CN(c3ncc(F)cn3)C[C@H]1O2)N1CCCC1
Percent Effect (30.3 µM, […]): -1.674%

Cc1cc(Cc2ccc(F)cc2)cc(C2CCCNC2)n1 (configuration not stated)
Percent Effect (30.3 µM, […]): 51.54%

Cc1cccc(Cc2cc(C)nc(C3CCCNC3)c2)c1 (configuration not stated)
Percent Effect (30.3 µM, […]): 100.3%

Cc1nc(C2CCCNC2)cc(N(C)CCc2ccccc2)n1 (configuration not stated)
Percent Effect (30.3 µM, […]): 33.93%

Cc1cc(Nc2cnccn2)cc(C2CCCNC2)n1 (configuration not stated)
Percent Effect (30.3 µM, […]): -9.252%

Cc1cc(Cc2ccccc2C)cc(C2CCCNC2)n1 (configuration not stated)
Percent Effect (30.3 µM, […]): 49.51%

Cc1cc(Cc2ccccc2)cc(C2CCCNC2)n1 (configuration not stated)
Percent Effect (30.3 µM, […]): 2.708%

Cc1nc(NC2CCCCC2)cc(C2CCCNC2)n1.Cl (configuration not stated)
Percent Effect (30.3 µM, […]): 43.9%

Cc1cc(Cc2cccc(C(F)(F)F)c2)cc(C2CCCNC2)n1 (configuration not stated)
Percent Effect (30.3 µM, […]): 99.88%

Cc1cc(Cc2ccccc2F)cc(C2CCCNC2)n1 (configuration not stated)
Percent Effect (30.3 µM, […]): 18.5%

CN1CC(=O)N(c2cnn(C)c2)CC12CCN(Cc1cccs1)C2.O=C(O)C(F)(F)F.O=C(O)C(F)(F)F (configuration not stated)
Percent Effect (30 µM, 30.03 µM): -5.896%

Cc1nc(CN2C(=O)CCC23CCN(Cc2ccccn2)CC3)cs1.O=C(O)C(F)(F)F.O=C(O)C(F)(F)F
Percent Effect (30.3 µM, […]): -6.926%

COCCN1C(=O)C[C@H]2[C@H]1CCN2Cc1ccc(OC)cc1.O=C(O)C(F)(F)F
Percent Effect (30 µM, 30.03 µM): -19.5%

CC(C)CN1CCC(NC(=O)c2ccc(Cl)cc2Cl)CC1
Percent Effect (30 µM, 30.03 µM): -12.53%

Cc1ncc(CNCCO)c2cc(C(=O)c3ccc(Br)cc3)oc12.Cl
Percent Effect (30 µM, 30.03 µM): -4.371%

CCOCC1CN(CCOCc2ccccc2)Cc2c1cnn2C (configuration not stated)
Percent Effect (30.3 µM, […]): -79.88%

COCC1CN(CCc2ccc(OC)c(OC)c2)Cc2c1cnn2C (configuration not stated)
Percent Effect (30.3 µM, […]): -2.73%

CCOCC1CN(CCc2ccccc2)Cc2c1cnn2C (configuration not stated)
Percent Effect (30.3 µM, […]): 62.26%

O=C(O)C(F)(F)F.O=C1N(CC2CCCC2)CCC12CCN(c1ncc(F)cn1)CC2
Percent Effect (30.3 µM, […]): -27.57%

Fc1ccccc1Sc1ccccc1CNC1=NCCN1.I
Percent Effect (30 µM, 30.03 µM): 6.107%

Cn1cccc1C(=O)N1C[C@@H]2C[C@@H](c3nc(C4CC4)cs3)O[C@@H]2C1.O=C(O)C(F)(F)F
Percent Effect (30 µM, 30.03 µM): -16.96%

CC1CCCN(CCNC(=O)c2ccn(-c3cccc(F)c3)n2)C1 (configuration not stated)
Percent Effect (30.3 µM, […]): 1.994% | Percent Effect (10 mM, 10 mM as filed; unlikely as a test dose): 11.39%

COc1ccc(-n2ccc(C(=O)NCCN3CCCCCC3)n2)cc1
Percent Effect (30.3 µM, […]): 53.03% | Percent Effect (10 mM, 10 mM as filed; unlikely as a test dose): -44.94%

CC1CCCN(CCNC(=O)c2ccn(-c3ccccc3)n2)C1 (configuration not stated)
Percent Effect (30 µM, 30.03 µM): 26.82%

CC1CCCN(CCNC(=O)c2ccn(-c3ccc(F)cc3)n2)C1 (configuration not stated)
Percent Effect (30.3 µM, […]): 63.43% | Percent Effect (10 mM, 10 mM as filed; unlikely as a test dose): 1.661%

COc1ccc(-n2ccc(C(=O)NCCN3CCC(C)CC3)n2)cc1
Percent Effect (30.3 µM, […]): 26.29% | Percent Effect (10 mM, 10 mM as filed; unlikely as a test dose): 24.76%

COc1ccc(-n2ccc(C(=O)NCCN3CCCCC3)n2)cc1
Percent Effect (30.3 µM, […]): -2.952% | Percent Effect (10 mM, 10 mM as filed; unlikely as a test dose): -24.45%

CCCn1[nH]cc/c1=N\C(=O)CN1CCc2cnc(C(C)C)nc2C1
Percent Effect (10 µM): -28.74%

CCc1ocnc1C(=O)N1CCOC(c2nc(C)n[nH]2)C1 (configuration not stated)
Percent Effect (10 µM): -27.2% | Percent Effect (30.3 µM, […]): -13.47%

Cc1ccc(CN2Cc3nnn(C)c3C(COCc3ccccc3)C2)s1.O=C(O)C(F)(F)F (configuration not stated)
Percent Effect (30.3 µM, […]): -18.47%

Cn1cc(-c2ncc3c(c2C(=O)O)CCN(CC2CC2)C3)cn1.O=C(O)C(F)(F)F.O=C(O)C(F)(F)F
Percent Effect (30.3 µM, […]): -26.37%

COCCC1(CNC(=O)Nc2ccnc(C)c2)CCCC1
Percent Effect (30 µM, 30.03 µM): 5.014%

CN(C)c1ncc(I)c(C2CCCN2C)n1.Cl (configuration not stated)
Percent Effect (30.3 µM, […]): -5.31%
